Among the data in PubChem BioAssay (NCATS) are Potency values, retold here.

SMILES strings stand for the structures. Records with an inconclusive call do not appear. Entries that show only a call come without a potency. Active and inactive are the calls of the source. Calls follow the shape of the dose curve; as a rule, active = well fitted inhibition curve with a large enough effect; inconclusive = small, poorly fitted or top-dose-only effect; inactive = flat fitted curve, though single readings scatter.
Potency is read from the fitted curve at half-maximal effect.

The assay relates to CP203. Briefly: qHTS profiling for inhibitors of Plasmodium falciparum proliferation (AID 504749). Also: nearly all actives have a fitted effect of over 60% in size. To be noted: P. falciparum in erythrocytes, SYBR Green DNA, 72 h; series mostly up to 28.7 µM. An excerpt: NIH National Institute of Allergy and Infectious Diseases [NIAID] NIH Chemical Genomics Center [NCGC] MLPCN Grant: None Assay Provider: Xinzhuan Su, NIAID NCGC Assay Overview: Plasmodium falciparum is a virulent malarial parasite that kills 1-2 million people worldwide each year. Transmitted by mosquitoes, the sporozoite form of the parasite enters the blood stream to infect hepatocytes, where they become merozoites that infect red blood cells (erythrocytes). Within erythrocytes, merozoites begin a […] cycle of growth and division, after which the parasite is released to infect new red blood cells. Gametocytes, which form within erythrocytes as well, circulate in the bloodstream and are ingested by the mosquito, thereby completing the life cycle. To profile malarial isolates for differential chemical responses and to identify inhibitors of malarial growth, an assay that measures P. falciparum growth and replication within erythrocytes was employed. This assay uses a DNA binding fluorescent dye (SYBR Green) to detect parasite DNA following cell lysis. Because mature erythrocytes lack DNA, only Plasmodium-derived DNA is detected.
NCGC Assay Protocol Summary: The SYBR Green viability assay was adapted from a method described previously (Plouffe et al., 2008). For screening 3 ul culture medium was dispensed into 1536 well black clear bottom plates (Aurora Biotechnologies) using a Multidrop Combi (Thermo Fisher Scientific Inc.), 23 nL compounds in DMSO were added by a pin tool (Kalypsys), and 5 ul of erythrocytes infected with P. falciparum (0.3% parasitemia, 2.5% hematocrit final concentration) were added. The plates were incubated at 37 C in a humidified incubator in 5% CO2 for 72 h, and 2 ul lysis buffer (20 mM Tris HCl, 10 mM EDTA, 0.16% saponin, 1.6% triton X, 10X SYBR Green I supplied as 10,000X […] by Invitrogen) was added to each well. The plates were mixed for 25 sec with gentle shaking and incubated overnight at room temperature in the dark. The following morning, fluorescence intensity at 485(14) nm excitation and 535(25) nm emission wavelengths was measured on an EnVision (Perkin Elmer) plate reader. Plate reads were normalized relative to the control inhibitor (0.29 uM artemisinin) and vehicle (DMSO) wells present on each plate and then corrected by an algorithm using vehicle-only control plates at the beginning and end of the compound plate stack.
As for `CCOC(=O)c1cc(-c2ccccc2)nc2ccc(C)cc12`, the Potency entry is “inactive”.

In the case of `CC(C)OC(=O)Nc1ccc2nc(-c3cscn3)[nH]c2c1`, the Potency entry was “inactive”.

Consider `CC1CC(O)CC(C)(C)C1` (stereo not given), for which the Potency entry was “inactive”.

Turning to `Cc1ccccn1`, the Potency entry is “inactive”.

`O=C(O)[C@H]1CN(C/C=C/P(=O)(O)O)CCN1`: the Potency entry was “inactive”.

Take `C/C=C/C=C/C(=O)O`: the Potency entry was “inactive”.

Regarding `CC(C)(COP(=O)(O)OP(=O)(O)OC[C@H]1O[C@@H](n2cnc3c(N)ncnc32)[C@H](O)[C@@H]1OP(=O)(O)O)C(O)C(=O)NCCC(=O)NCCS` (stereo not given in full), the Potency result is “inactive”.

For `O=C(NNCS(=O)(=O)O)c1ccncc1`, the Potency entry is “inactive”.

For the compound `CN(CCO)CC(O)Cn1cnc2c1c(=O)n(C)c(=O)n2C` (stereo not given) (tested in a mixture with another compound), the Potency entry was “inactive”.

Consider `O=P(O)(O)OC[C@H](O)CO`, for which the Potency result is “inactive”.

On to `O=C(O)CCCC/C=C(\c1ccccc1)c1cccnc1`, for which the Potency entry is “inactive”.

On to `NC(=O)[C@@H]1CCCN1C(=O)[C@H](Cc1cnc[nH]1)NC(=O)[C@@H]1CCC(=O)N1`, for which the Potency entry is “inactive”.

Consider `CO/N=C(\C(=O)N[C@@H]1C(=O)N2C(C(=O)[O-])=C(C[n+]3cccc4c3CCC4)CS[C@H]12)c1csc(N)n1`, for which the Potency entry is “inactive”.

For the compound `O=C(O)/C=C/c1ccccc1`, the Potency entry was “inactive”.

As to `CC(=O)Nc1ccc(NC(=S)NC(=O)c2ccc(C(C)(C)C)cc2)cc1`, the Potency entry was “inactive”.

In the case of `COc1ccccc1N1CCN(CCCC(=O)c2ccc(F)cc2)CC1`, the Potency result is “inactive”.

Consider `OCl`, for which the Potency entry is “inactive”.

On to `CCN(CC)C(=O)c1cccnc1`, for which the Potency result is “inactive”.

Take `CC[C@H]1OC(=O)[C@H](C)[C@@H](O[C@H]2C[C@@](C)(OC)[C@@H](O)[C@H](C)O2)C(C)[C@@H](O[C@@H]2O[C@H](C)C[C@H](N(C)C)[C@@H]2O)[C@](C)(OC)C[C@@H](C)C(=O)[C@H](C)[C@@H](O)[C@]1(C)O` (stereo not given in full): the Potency entry is “inactive”.

As for `CCCCC`, the Potency result was “inactive”.

Regarding `NCCO/C=C/[C@H](N)C(=O)O`, the Potency result was “inactive”.

As for `CC1=CCC2CC1C2(C)C` (stereo not given), the Potency entry is “inactive”.

Consider `Cc1c(C)c2c(c(C)c1OC(=O)CCC(=O)O)CC[C@@](C)(CCC[C@H](C)CCC[C@H](C)CCCC(C)C)O2`, for which the Potency entry is “inactive”.

Consider `C=C(C)C1CC=C(C)CC1` (stereo not given), for which the Potency result was “inactive”.

Take `O=C(O)Cc1cc(I)c(Oc2ccc(O)c(I)c2)c(I)c1`: the Potency result was “inactive”.

As to `FC(F)(F)C(F)(F)C(F)(F)C(F)(F)C(F)(F)F`, the Potency result was “inactive”.

`CC1(C)S[C@@H]2[C@H](NC(=O)C3(N)CCCCC3)C(=O)N2[C@H]1C(=O)O`: the Potency entry is “inactive”.

Consider `CCCCCCCCCC(=O)NO`, for which the Potency result is “inactive”.

As to `CC(=O)[C@H]1CC[C@H]2[C@@H]3C=CC4=CC(=O)CC[C@@]4(C)[C@H]3CC[C@]12C`, the Potency result was “inactive”.

Take `CC(C)(Oc1ccc(C2CCCc3ccccc32)cc1)C(=O)O` (stereo not given): the Potency entry was “inactive”.

In the case of `O.O.O.O.O.O.O.O=S(=O)([O-])[O-].[Co+2]`, the Potency is 6.75 µM (active).

`CC(C)CCC[C@@H](C)[C@H]1CC[C@H]2[C@@H]3CC[C@@H]4C[C@H](O)CC[C@]4(C)[C@H]3CC[C@]12C`: the Potency result is “inactive”.

As to `CC(/C=C/C=C(\C)C(=O)O[C@@H]1O[C@H](CO[C@@H]2O[C@H](CO)[C@@H](O)[C@H](O)[C@H]2O)[C@@H](O)[C@H](O)[C@H]1O)=C\C=C\C=C(C)\C=C\C=C(/C)C(=O)O[C@@H]1O[C@H](CO[C@@H]2O[C@H](CO)[C@@H](O)[C@H](O)[C@H]2O)[C@@H](O)[C@H](O)[C@H]1O`, the Potency entry was “inactive”.

For `C[C@]12CCC(=O)C[C@@H]1CC[C@@H]1[C@@H]2CC[C@]2(C)C=CC[C@@H]12`, the Potency entry was “inactive”.

Regarding `CC(C)=CCC/C(C)=C/C=C/C(C)=C/C=C/C(C)=C/C=C/C=C(C)/C=C/C=C(C)/C=C/C=C(\C)CCC=C(C)C`, the Potency entry is “inactive”.

On to `CCOC(=O)C1=C(COCCN)NC(C)=C(C(=O)OC)C1c1ccccc1Cl` (stereo not given), for which the Potency entry was “inactive”.

Consider `Cc1cccc(C)c1NC(=O)NC1=CCCN1C`, for which the Potency result is “inactive”.

Take `C=CC[C@@H]1/C=C(\C)C[C@H](C)C[C@H](OC)[C@H]2O[C@@](O)(C(=O)C(=O)N3CCCC[C@H]3C(=O)O[C@H](/C(C)=C/[C@@H]3CC[C@@H](O)[C@H](OC)C3)[C@H](C)[C@@H](O)CC1=O)[C@H](C)C[C@@H]2OC`: the Potency is 4.78 µM (active).

As for `O=C1c2ccccc2C(=O)C1c1ccc(Cl)cc1`, the Potency result was “inactive”.

On to `O=P(O)(O)CP(=O)(O)O`, for which the Potency entry is “inactive”.
